TEAD-YAP block = TEAD-YAP interaction inhibition | actives 1.4% (n = 640,000) | inhibition, % at 9.12 µM | AID 1259422 | HEK-TIYL cells, TEAD-Gal4/YAP UAS-luciferase luminescence; in the data active = inhibition above about 32%
GPR151 activ = activators of human GPR151. Q8TDV0. AID 1508602. activation, % at 11.2 µM. actives 1% (n = 650,000). PathHunter beta-arrestin GPR151 cells, luminescence; in the data active = activation above about 4.9%
MITF inh = human MITF inhibition, primary screen; AID 1259374; AlphaScreen MITF homodimerization, bead proximity signal; actives 0.91% (n = 650,000); O75030; inhibition, % at 2.6 µM; in the data active = inhibition above about 50%
FBW7 act = activators of human E3 ligase FBW7; normalized activity (activation), % at 26.1 µM; AlphaScreen FBW7–phospho-cyclin E peptide binding, activator screen; Q969H0; actives 0.13% (n = 650,000); in the data active = normalized activity above about 1.9%;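 also: purified mutant Fbw7 with reduced substrate affinity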
GPR151 confirm = confirmation of human GPR151 activators; shares compounds with GPR151 activ; GPR151 PathHunter beta-arrestin cells, luminescence, 90 min; % of EA-reagent control over plate median; activation, % at 11.2 µM; 6,700 tested, under 10 active;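 active = mean percent activation across replicates above the confirmation screen cutoff of 4.91%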
GPR119 ag = GPR119 activation, counter-screen for GPR151 activators; shares compounds with GPR151 activ; GPR119 PathHunter beta-arrestin cells, luminescence, 90 min; 0 = compound-well median, 100 = enzyme-acceptor control; activation, % at 11.2 µM; actives 0.3% (n = 6,700); AID 1508611;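 active = mean percent activation in the counterscreen above 29.09%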;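 also: counterscreen on off-target GPR119 to flag nonselective hits from the GPR151 activator screen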
A number is an active result. This is a sample that favours compounds with a hit; in the whole collection about 3.4% have one here.

How did CCOCCCNC(=O)/C(C#N)=C/c1cn(-c2ccccc2)nc1-c1cccs1 do in these assays?
TEAD-YAP block: inactive; GPR151 activ: inactive; MITF inh: inactive; FBW7 act: inactive

How did O=C(Nc1nc2n(n1)C(c1ccc(F)cc1)CC(c1ccccc1)N2)c1cccnc1 (configuration not stated) do in these assays?
TEAD-YAP block: inactive; GPR151 activ: 5.7; MITF inh: inactive; FBW7 act: inactive; GPR151 confirm: inactive; GPR119 ag: inactive

How did CS(=O)(=O)N(CC(=O)NC1CC2CCC1C2)c1ccc(F)c(Cl)c1 (configuration not stated) do in these assays?
TEAD-YAP block: inactive; GPR151 activ: 7.8; MITF inh: inactive; FBW7 act: inactive; GPR151 confirm: inactive; GPR119 ag: inactive

Results for O=C(CSc1nc2ncccc2[nH]1)Nc1ccc(Cl)c(F)c1 ?
TEAD-YAP block: inactive; GPR151 activ: inactive; MITF inh: inactive; FBW7 act: inactive

How did OCc1ccccc1OCc1cccc2ccccc12 do in these assays?
TEAD-YAP block: inactive; GPR151 activ: 5.3; MITF inh: inactive; FBW7 act: inactive; GPR151 confirm: inactive; GPR119 ag: inactive

Results for CN1C(=O)OC2(C)CCc3ccccc3C12C (configuration not stated) ?
TEAD-YAP block: inactive; GPR151 activ: 5.0; MITF inh: inactive; FBW7 act: inactive; GPR151 confirm: inactive; GPR119 ag: inactive

What do the screens show for `COc1ccc2c(CNC3CCCC(C)C3C)c(C(=O)O)n(Cc3ccc(C)cc3)c2c1` (configuration not stated)?
TEAD-YAP block: inactive; GPR151 activ: 4.9; MITF inh: inactive; FBW7 act: inactive; GPR151 confirm: inactive; GPR119 ag: inactive

What do the screens show for `COc1cccc(N2CCN(C(=O)C3=C(C)C(=O)OC34CCCCC4)CC2)c1`?
TEAD-YAP block: inactive; GPR151 activ: 5.6; MITF inh: inactive; FBW7 act: inactive; GPR151 confirm: inactive; GPR119 ag: inactive

Results for COc1ccc(Nc2ncnc3sc4c(c23)CCC(C)C4)cc1 (configuration not stated) ?
TEAD-YAP block: inactive; GPR151 activ: inactive; MITF inh: inactive; FBW7 act: inactive

Results for N#C/C(=C\c1ccc(C(F)(F)F)cc1)S(=O)(=O)c1ccccc1 ?
TEAD-YAP block: inactive; GPR151 activ: inactive; MITF inh: inactive; FBW7 act: inactive

What do the screens show for `O=C(N[C@H]1CCCCNC1=O)c1ccc(CN2CCC(c3ccccc3)CC2)[nH]c1=O`?
TEAD-YAP block: inactive; GPR151 activ: 5.3; MITF inh: inactive; FBW7 act: inactive; GPR151 confirm: inactive; GPR119 ag: inactive

Results for COc1ccccc1N(CC(=O)Nc1ccccc1C(=O)NCC(C)C)S(C)(=O)=O ?
TEAD-YAP block: inactive; GPR151 activ: 13; MITF inh: inactive; FBW7 act: inactive; GPR151 confirm: inactive; GPR119 ag: inactive

Results for CC(=O)Nc1cccc(NC(=O)CSc2nnnn2-c2ccc3c(c2)OCO3)c1 ?
TEAD-YAP block: inactive; GPR151 activ: 5.6; MITF inh: inactive; FBW7 act: inactive; GPR151 confirm: inactive; GPR119 ag: inactive

What do the screens show for `O=C(NCc1ccccc1)c1ccc(CS(=O)c2ccc(Br)cc2)o1` (configuration not stated)?
TEAD-YAP block: inactive; GPR151 activ: inactive; MITF inh: inactive; FBW7 act: inactive

How did CCc1cccc(C)c1NC(=S)NN do in these assays?
TEAD-YAP block: inactive; GPR151 activ: 6.2; MITF inh: inactive; FBW7 act: inactive; GPR151 confirm: inactive; GPR119 ag: inactive

What do the screens show for `Cc1cc(C)nc(-n2nc(C)c(C(O)(CC(=O)C(F)(F)F)C(F)(F)F)c2N)n1` (configuration not stated)?
TEAD-YAP block: inactive; GPR151 activ: 11; MITF inh: inactive; FBW7 act: inactive; GPR151 confirm: inactive; GPR119 ag: inactive

Results for NC(C(=O)N1CCN(c2ccc3cnccc3c2)CC1)c1ccc(-c2ccccc2)cc1 (configuration not stated) ?
TEAD-YAP block: inactive; GPR151 activ: 7.5; MITF inh: inactive; FBW7 act: inactive; GPR151 confirm: inactive; GPR119 ag: inactive

How did O=C(NC1CC1)c1ccnc(Cl)c1 do in these assays?
TEAD-YAP block: inactive; GPR151 activ: inactive; MITF inh: inactive; FBW7 act: inactive

What do the screens show for `O=C(NNC(=S)Nc1ccccc1Cl)C1CC1`?
TEAD-YAP block: inactive; GPR151 activ: 6.0; MITF inh: inactive; FBW7 act: inactive; GPR151 confirm: inactive; GPR119 ag: inactive

How did COc1ccccc1CNC(=O)CSc1cc(C)[nH]c(=O)n1 do in these assays?
TEAD-YAP block: inactive; GPR151 activ: 12; MITF inh: inactive; FBW7 act: inactive; GPR151 confirm: inactive; GPR119 ag: inactive

What do the screens show for `O=C1N[C@@H](Cc2ccc(O)cc2)C(=O)N2CCN(C(=O)c3cc(F)ccc3F)C[C@H]12`?
TEAD-YAP block: inactive; GPR151 activ: 5.7; MITF inh: inactive; FBW7 act: inactive; GPR151 confirm: inactive; GPR119 ag: inactive

Results for C=CCc1ccc(Oc2ncnc3sc(-c4ccccc4)cc23)c(OC)c1 ?
TEAD-YAP block: inactive; GPR151 activ: inactive; MITF inh: inactive; FBW7 act: inactive

How did Nc1nc(NCCc2ccc(O)cc2)cc(-c2ccc(C(=O)NC3CC3)cc2)n1 do in these assays?
TEAD-YAP block: inactive; GPR151 activ: 6.8; MITF inh: inactive; FBW7 act: inactive; GPR151 confirm: inactive; GPR119 ag: inactive

What do the screens show for `O=c1c2c(-c3ccccc3)csc2ncn1Cc1ccccc1Cl`?
TEAD-YAP block: inactive; GPR151 activ: inactive; MITF inh: inactive; FBW7 act: inactive

Results for O=C1CC(N2CCN(C34CC5CC(CC(C5)C3)C4)CC2)C(=O)N1c1ccc(F)cc1 (configuration not stated) ?
TEAD-YAP block: inactive; GPR151 activ: inactive; MITF inh: inactive; FBW7 act: inactive

Results for O=C(O)c1cccc(N/N=C/c2ccccn2)c1 ?
TEAD-YAP block: inactive; GPR151 activ: inactive; MITF inh: inactive; FBW7 act: inactive

Results for O=C(NCCCc1ccncc1)C1CC12CCN(C(=O)c1cc(-c3ccccc3)no1)CC2 (configuration not stated) ?
TEAD-YAP block: inactive; GPR151 activ: 6.1; MITF inh: inactive; FBW7 act: inactive; GPR151 confirm: inactive; GPR119 ag: inactive

What do the screens show for `C/C(=N\NC(=O)C(C)Sc1ccccn1)c1ccccc1O` (configuration not stated)?
TEAD-YAP block: inactive; GPR151 activ: inactive; MITF inh: inactive; FBW7 act: inactive

Results for COCc1nnn(-c2nonc2N)c1C(=O)NNC(=O)C1CC1 ?
TEAD-YAP block: inactive; GPR151 activ: inactive; MITF inh: inactive; FBW7 act: inactive

What do the screens show for `Cc1ccc(C(c2nnnn2C2CCCC2)N2CCCCC2)cc1` (configuration not stated)?
TEAD-YAP block: inactive; GPR151 activ: inactive; MITF inh: inactive; FBW7 act: inactive

Results for CSc1cccc(NS(=O)(=O)c2ccc3c(c2)OCCN3C)c1 ?
TEAD-YAP block: inactive; GPR151 activ: 5.0; MITF inh: inactive; FBW7 act: inactive; GPR151 confirm: inactive; GPR119 ag: inactive
